Screening data deposited in PubChem BioAssay by several laboratories.
RecA splice inh: inhibitors of M. tuberculosis RecA intein splicing | cell-free RecA intein splicing, fluorescence | inhibition, % (no concentration beside the values) | 0.75% of 290,000 active | P9WHJ3 | AID 2221; in the data active = inhibition above about 30%;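 note: 0% = vehicle wells and 100% = reference inhibitor control wells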
Mtb bLac sens: beta-lactam sensitization of Mtb H37Rv; M. tuberculosis H37Rv growth with meropenem, percent inhibition; 0.27% of 330,000 active; AID 434955; inhibition, % at 25 µM; call rule not given here;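 note: growth measured after seven days incubation then overnight dye step; 0% = bacteria only wells and 100% = bacteria with antibiotic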
GDH-TPI counter-1: GDH-TPI coupled enzyme inhibition counter-screen. inhibition, % at 4.8 µM. 1.2% of 360,000 active. GDH-TPI coupled enzyme counterscreen, NADH absorbance. AID 588335; in the data active = inhibition above about 30%;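 note: 0% = DMSO wells and 100% = wells lacking the enzyme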
CCHFV vOTU inh: blocks the CCHF virus ovarian tumor domain protease | AID 651958 | CCHFV vOTU protease, Pep-AMC fluorescence | inhibition, % at 11.5 µM | 0.55% of 370,000 active; in the data active = inhibition above about 30%; note: 0% = vehicle wells with enzyme and 100% = no enzyme wells
Mtb FBA inh: inhibits M. tuberculosis FBA enzyme; purified M. tuberculosis FBA, fluorescence read-out; AID 588726; 2.3% of 360,000 active; inhibition, % at 1 µM; P9WQA3;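 note: 0% = vehicle and 100% = reference inhibitor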
Target sequence (P9WQA3 whole entry, looked up): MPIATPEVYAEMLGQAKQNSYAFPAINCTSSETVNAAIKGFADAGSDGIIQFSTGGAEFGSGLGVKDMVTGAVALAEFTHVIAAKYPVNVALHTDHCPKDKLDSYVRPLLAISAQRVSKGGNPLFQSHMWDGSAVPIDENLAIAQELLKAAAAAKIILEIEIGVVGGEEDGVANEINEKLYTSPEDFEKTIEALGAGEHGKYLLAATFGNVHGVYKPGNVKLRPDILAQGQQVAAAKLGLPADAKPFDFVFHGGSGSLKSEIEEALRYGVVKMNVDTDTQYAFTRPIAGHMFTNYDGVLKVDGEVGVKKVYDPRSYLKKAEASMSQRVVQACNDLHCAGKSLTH
Mtb FBA confirm: Mtb FBA inhibition, confirmed. shares compounds with Mtb FBA inh. purified M. tuberculosis FBA, fluorescence read-out. inhibition, % at 1 µM. 78% of 5,600 active. AID 651616;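 note: 0% = vehicle wells and 100% = reference inhibitor wells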
GDH-TPI counter-2: GDH-TPI inhibition counter-screen for FBA inhibitors; GDH-TPI coupled enzyme counterscreen, fluorescence; AID 652141; inhibition, % at 1 µM; 81% of 5,600 active; shares compounds with Mtb FBA inh; in the data active = inhibition above about 10%
An asterisk follows results filed as active; ? = inconclusive; / = no result given; + = active, no number. Shown are actives, neighbours in structure and some others; about 4.2% of the full set was active somewhere. Cut-off read from the data, not from the text of the source, unless noted: active = inhibition above about 27%; inactive = the rest.

SMILES | RecA splice inh | Mtb bLac sens | GDH-TPI counter-1 | CCHFV vOTU inh | Mtb FBA inh | Mtb FBA confirm | GDH-TPI counter-2
COc1ccc(-c2ccc(CCC(=O)O)n2CC(C)C)cc1 | -17 | 28 | -12 | -97 | 41* | 48* | 30*
CC1=C(C)C(=O)N(C(C)CCc2ccccc2)C1=O (stereo unspecified) | -2 | -2 | 8 | -11 | 40* | 89* | 75*
CC[C@H]1C(c2ccc(F)cc2)=NN(c2ccccc2)[C@@H]1CO | / | / | 14 | -29 | 30* | 65* | 63*
CCN(CC)CCN(Cc1cc2cc3c(cc2[nH]c1=O)OCO3)C(=S)NCc1ccco1 | 6 | -5 | 9 | -48 | 35* | 6 | -1
CCOc1ccc2nc(NCCNC(=O)C(C)C)c(C)cc2c1 | -2 | -2 | 22 | -29 | 35* | 86* | 66*
CCN1C(=O)c2cccc3c(S(=O)(=O)N4CCCC4C(=O)O)ccc1c23 (stereo unspecified) | -112 | 1 | 15 | -15 | 7 | / | /
CCCCn1nnnc1NCc1cccnc1 | 2 | 0 | 8 | 11 | 30* | + | +
COc1ccc(-c2cn3cccnc3n2)cc1NC(=O)c1ccc(Br)o1 | -3 | / | 13 | -10 | 30* | 9 | 5
COCCNC(=S)Nc1ccc(Cl)c(Cl)c1 | 0 | 1 | 0 | 8 | 3 | / | /
Nc1c(C(=O)Nc2ccc(Cl)cc2)sc2nc(N3CCOCC3)c3c(c12)CCCC3 | -6 | -5 | 15 | 16 | 37* | -3 | -2
Cc1coc2c1c(C)cc1oc(=O)c(CC(=O)NCC(=O)NCC(=O)O)c(C)c12 | 0 | 4 | 20 | -86 | 93* | + | +
COc1cccc(N2CC(=O)N(NC(=O)c3sc4nc(C)cc(C)c4c3N)CC2=O)c1 | -13 | -2 | 5 | -65 | 54* | + | 175*
Nc1ccccc1C(=O)NCc1ccc(F)cc1 | -2 | -4 | 10 | -47 | 77* | / | +
Cc1ccc2nc(-c3ccc(NC(=O)CSc4nccc(=O)[nH]4)cc3)sc2c1 | / | 36 | 24 | -3 | 53* | + | +
OCc1ccc(-c2nn(Cc3ccccc3)c3ccccc23)o1 | 7 | 6 | 18 | -4 | 58* | 82* | 67*
COc1ccc(-n2c(N)c(C(=O)NCc3ccco3)c3nc4ccccc4nc32)c(OC)c1 | -74 | -13 | 4 | -56 | 60* | -1 | -5
Cc1cccc(NC(=S)Nc2cccc3ccccc23)c1 | 6 | -5 | 12 | -3 | 47* | 143* | 112*
Cc1ccc(C(O)c2ncc(-c3cccc4ccccc34)[nH]2)cc1F (stereo unspecified) | / | / | 1 | -5 | 27* | 19 | 13*
CC(=O)Oc1ccc(-c2cc3ccccc3oc2=O)cc1 | 1 | 0 | 37* | -32 | 75* | + | +
O=S1(=O)c2ccc(N3CCSCC3)cc2Oc2ccccc2CN1Cc1cn(Cc2cccc(F)c2)nn1 | / | / | / | -3 | / | / | /
c1ccc(-c2c[nH]c3cccc(C4CCCCC4)c23)cc1 | / | / | / | 2 | / | / | /
CCC(=O)c1c[nH]c(C(=O)NCc2cccc(C(F)(F)F)c2)c1 | 2 | -6 | 5 | 3 | 79* | + | +
COc1cc(/C=N/NC(=O)CSCc2ccc([N+](=O)[O-])cc2)cc(OC)c1OC | / | ? | -3 | -9 | -9 | / | /
CC1OC23CCCCC2C(C#N)(C(=N)O3)C1(C#N)C#N (stereo unspecified) | -126 | -2 | 3 | -24 | 22 | / | /
CN(C)c1ccc(CNC(=O)C2(C)Cc3c(-c4ccc(N(C)C)cc4)ccnc3O2)cc1 (stereo unspecified) | / | / | 30 | -9 | 46* | 58* | 50*
SMILES | RecA splice inh | Mtb bLac sens | GDH-TPI counter-1 | CCHFV vOTU inh | Mtb FBA inh | Mtb FBA confirm | GDH-TPI counter-2
CCCCn1c(=O)c2ccccc2c2ccccc2c1=O | / | 2 | -1 | 6 | -1 | / | /
Cc1ccc(-c2cc(C(=O)Nc3nccs3)c3ccccc3n2)o1 | 9 | 16 | 11 | 3 | -2 | / | /
O=C(O)CCCCCCCCCCP(=O)(c1ccccc1)c1ccccc1 | 1 | -5 | 1 | 1 | -1 | / | /
O=C(N/N=C1\CCS(=O)(=O)c2ccc(F)cc21)c1ccc([N+](=O)[O-])cc1 | 1 | 0 | 17 | -1 | -3 | / | /
Cc1cc(NC(=O)c2ccc3nccnc3c2)ccc1Br | / | -7 | 4 | 1 | -3 | / | /
COc1ccc(-c2ccc3ccccc3n2)cc1 | 3 | -3 | 26 | -61 | 83* | 180* | 139*
COCCNC(=O)Cc1c(C)c2c(cc(C)c3c(C)coc32)oc1=O | -1 | -11 | 1 | -9 | 38* | 159* | 125*
O=S1(=O)c2c(cccc2N2CCC[C@H]2CO)O[C@H]2CCN1C2 | / | / | / | 10 | / | / | /
COc1ccc(S[C@]2(C(=O)N(C)C)CC(=O)N(c3ccc(Cl)cc3)[C@@H]2c2ccc(OC)cc2)cc1 | / | / | / | 0 | / | / | /
CCSc1nnc(-c2ccc(S(=O)(=O)N3CCOCC3)cc2)n1C | -1 | 0 | 10 | 9 | 30* | + | +
C[C@@H]1COc2cccc(N3CCSCC3)c2S(=O)(=O)N1C | / | / | / | 10 | / | / | /
O=c1oc(CCO)cc2ccc(-c3ccc4[nH]ccc4c3)cc12 | / | 0 | 14 | -1 | 5 | / | /
CCCCCCCCN1C(=O)[C@@H](CC(=O)N2CCSCC2)C[C@@]2(C(=O)OC)C1=C[C@H](C1CCCC1)O[C@@H]2C | / | / | / | 3 | / | / | /
OC[C@@H]1[C@@H](c2ccc(F)cc2)C(c2ccccc2)=NN1c1ccccc1 | / | / | 7 | -31 | 29* | 48* | 45*
Cc1ccc(C(=O)C2CCN(CC(=O)N(C)C3CCCCC3)CC2)cc1 | / | / | / | 1 | / | / | /
Cc1cc(C)n2cc(CSc3nncn3C)nc2n1 | 0 | -4 | 6 | -13 | 49* | 2 | -4
COc1ccc(/C=N/NC(=O)c2nn(-c3ccc(C)c(C)c3)c(=O)c3ccccc23)cc1 | -1 | 3 | 12 | 5 | 7 | / | /
CCc1ccc2oc(-c3cccc(N)c3)nc2c1 | -3 | 98 | 4 | -46 | 63* | 127* | 104*
Cc1cc2[nH]c(=O)c(=O)[nH]c2cc1S(=O)(=O)NC1CCC(C)CC1 (stereo unspecified) | -2 | 3 | 14 | -7 | 29* | 191* | 188*
COCCCNC(=O)C[C@H]1C[C@@]2(C(=O)OC)C(=C[C@H](C3CCCC3)O[C@@H]2C)N(Cc2cccc3ccccc23)C1=O | / | / | / | 10 | / | / | /
COC(=O)C1CN(Cc2cn(CCC3OCCO3)nn2)CCS(=O)(=O)N1Cc1ccc(C)cc1 (stereo unspecified) | / | / | / | -7 | / | / | /
CCCCCCCCN1C(=O)[C@@H](CC(=O)NCc2cccc3ccccc23)C[C@@]2(C(=O)OC)C1=C[C@H](C(C)(C)C)O[C@@H]2C | / | / | / | 10 | / | / | /
CC(C)C[C@H]1COc2cc(F)ccc2S(=O)(=O)N1C | / | / | / | 1 | / | / | /
